# Source: PubChem BioAssay
# Active and inactive are the calls of the source.
# Legend:
# [1] = system: Plasmodium falciparum Sir2 (PF13_0152, Sir2A); assay: Plasmodium falciparum Sir2A binding compounds – biochemical, small-molecule microarray, 635 nm fluorescence, primary screen (AID 1098); conditions: fluorescence 635 nm, higher = more signal;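 also: score merges spot fluorescence intensity with its signal-to-noise ratio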
# [2] = probe aDKK1 binding to arrayed compounds – biochemical, biotinylated probe, 635/667 nm fluorescence, primary screen (AID 1099); conditions: small-molecule microarray, higher = more signal;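 also: score merges 667nm spot fluorescence with signal to noise across triplicate slides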
# [3] = probe aCHRDL2 binding to arrayed compounds – biochemical, biotinylated probe, 635/667 nm fluorescence, primary screen (AID 1100); conditions: small-molecule microarray, higher = more signal
# [4] = change in splice reporter luminescence, either direction, cell-based, HEK293, spliceosome inhibition project, primary screen (AID 1101); conditions: HEK293 splicing luciferase reporter, 24 h, higher = more signal, called active from +8 up or from −8 down;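 also: HEK293 cells carrying a splicing-competent luciferase reporter gene; test concentration not given here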
# [5] = biological target: Fibroblast growth factor 10 (Homo sapiens) (UniProt O15520); assay: compounds binding fibroblast growth factor 10 – biochemical, small-molecule microarray, 635 nm fluorescence, primary screen (AID 1102); conditions: FGF10 binding, fluorescence 635 nm, higher = more signal
# [6] = system: glycogen synthase kinase-3 (GSK3A per assay name; protocol says GSK3B); assay: compounds binding glycogen synthase kinase-3 – biochemical, small-molecule microarray, 635 nm fluorescence, GSK3A, primary screen (AID 1103); conditions: fluorescence 635 nm, higher = more signal; also: the record names both GSK3A and GSK3B
# [7] = biological target: Epidermal growth factor receptor (Homo sapiens) (UniProt P00533); assay: compounds binding epidermal growth factor receptor – biochemical, small-molecule microarray, 635 nm fluorescence, primary screen (AID 1104); conditions: EGFR binding, higher = more signal;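 also: score merges 667 nm emission intensity with spot signal to noise over triplicate slides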
# [8] = biological target: Follistatin-related protein 3 (Homo sapiens) (UniProt O95633); assay: compounds binding follistatin-related protein 3 – biochemical, small-molecule microarray, 635 nm fluorescence, primary screen (AID 1105); conditions: FSTL3 binding, higher = more signal;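 also: score merges emission near 667 nm and signal to noise per printed spot across three slides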
# [9] = biological target: Dickkopf-related protein 1 (Homo sapiens) (UniProt O94907); assay: small molecules binding DKK1 protein – biochemical, small-molecule microarray, 635 nm fluorescence scan, primary screen (AID 1106); conditions: higher = more signal;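 also: score merges emission near 667 nm with signal to noise over three replicate slides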
# [10] = system: Inhibin beta A chain (activin A); assay: small molecules binding activin A – biochemical, small-molecule microarray, 635 nm fluorescence scan, primary screen (AID 1107); conditions: INHBA, higher = more signal;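 also: mouse activin A protein probed at 4.33 µg/mL on printed slides; score merges bound-protein fluorescence near 667 nm with spot signal-to-noise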
# [11] = system: Human papillomavirus type 1a protein E7 (residues 44-93); assay: small molecules binding HPV E7 44-93 – biochemical, small-molecule microarray, residues 44-93, 635 nm fluorescence, primary screen (AID 1108); conditions: fluorescence 635 nm, higher = more signal;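 also: E7 fragment applied at 1 µg/mL in TBST for 1 h at 4 C; score combines spot fluorescence with its signal to noise ratio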
# [12] = hepatitis C replication reporter changes, two-sided – Huh7 cells, luciferase reporter, HCV replication inhibitor project, primary screen (AID 1109); conditions: Huh7 HCV replicon luciferase reporter, 48 h; higher = more signal;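 also: huh7 hepatoma cells harbouring a luciferase neomycin HCV replicon reporter; luciferase luminescence as measure of HCV replicon replication; test concentration not given here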
# [13] = biological target: Left-right determination factor 2 (Homo sapiens) (UniProt O00292); assay: small molecules binding LEFTY2 protein – biochemical, small-molecule microarray, 635 nm fluorescence scan, primary screen (AID 1110); conditions: higher = more signal
# [14] = biological target: Calmodulin-1 (Homo sapiens) (UniProt P0DP23); assay: small molecules binding calmodulin-1 with EGTA – biochemical, small-molecule microarray, Cy5-labelled CALM1, profiling panel (AID 1111); conditions: Cy5-CALM1 binding fluorescence, higher = more signal;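 also: labelled calmodulin applied in Tris saline Tween buffer holding calcium plus EGTA and DTT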
# [15] = biological target: Calmodulin-1 (Homo sapiens) (UniProt P0DP23); assay: small molecules binding Ca-loaded calmodulin-1 – biochemical, small-molecule microarray, Cy5-labelled CALM1, plus calcium, artefact control for SMM control-protein annotation, profiling panel (AID 1112); conditions: Cy5-CALM1 binding fluorescence, higher = more signal;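 also: score merges spot fluorescence with signal to noise from triplicate slides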
# [16] = probe aWnt5a binding to arrayed compounds – biochemical, biotinylated probe, 635/667 nm fluorescence, primary screen (AID 1113); conditions: small-molecule microarray, higher = more signal;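 also: score merges 667 nm fluorescence intensity with signal-to-noise per printed feature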
# [17] = probe aShh binding to arrayed compounds – biochemical, biotinylated probe, 635/667 nm fluorescence, primary screen (AID 1114); conditions: small-molecule microarray, higher = more signal;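 also: probe is biotin-labelled aShh protein from a stem cell growth factor screen; measures binding of labelled protein to compounds printed on the slide; score merges feature fluorescence at 667 nm with signal-to-noise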
# [18] = probe aNog binding to arrayed compounds – biochemical, biotinylated probe, 635/667 nm fluorescence, primary screen (AID 1115); conditions: small-molecule microarray, higher = more signal;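 also: probe is biotinylated aNog protein used at 0.15 µg/mL for 1 h at 4 C; z-score combines 667 nm fluorescence of each spot with its signal to noise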
# [19] = biological target: Torsin-1A-interacting protein 1 (Homo sapiens) (UniProt Q5JTV8); assay: compound microarray binding of lysate hLAP1 – cell lysate, small-molecule microarray, COS7 lysate, 635/667 nm fluorescence, primary screen (AID 1116); conditions: 635 nm fluorescence, higher = more signal
# [20] = biological target: Alpha-bungarotoxin (Bungarus multicinctus) (UniProt P60615); assay: compounds binding labelled alpha-BTX control protein – biochemical, small-molecule microarray, Alexa647 label, 635/667 nm fluorescence, artefact control for SMM control protein annotation, profiling panel (AID 1117); conditions: alpha-BTX-A647 binding fluorescence, higher = more signal
# Alpha-bungarotoxin (Bungarus multicinctus), sequence (P60615 whole entry, looked up): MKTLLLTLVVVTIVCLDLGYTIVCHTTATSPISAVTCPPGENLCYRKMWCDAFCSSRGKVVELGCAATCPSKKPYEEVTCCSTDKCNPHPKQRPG
# Dickkopf-related protein 1 (Homo sapiens), sequence (O94907 whole entry, looked up): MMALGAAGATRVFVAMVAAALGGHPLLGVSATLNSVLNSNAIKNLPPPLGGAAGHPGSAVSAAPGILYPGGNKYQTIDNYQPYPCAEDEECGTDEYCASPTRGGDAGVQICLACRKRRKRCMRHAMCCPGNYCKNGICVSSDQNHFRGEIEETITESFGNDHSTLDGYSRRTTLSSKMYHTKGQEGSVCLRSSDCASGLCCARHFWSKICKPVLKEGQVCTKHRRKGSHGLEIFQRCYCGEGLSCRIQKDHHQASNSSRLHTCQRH
# Torsin-1A-interacting protein 1 (Homo sapiens), sequence (Q5JTV8 whole entry, looked up): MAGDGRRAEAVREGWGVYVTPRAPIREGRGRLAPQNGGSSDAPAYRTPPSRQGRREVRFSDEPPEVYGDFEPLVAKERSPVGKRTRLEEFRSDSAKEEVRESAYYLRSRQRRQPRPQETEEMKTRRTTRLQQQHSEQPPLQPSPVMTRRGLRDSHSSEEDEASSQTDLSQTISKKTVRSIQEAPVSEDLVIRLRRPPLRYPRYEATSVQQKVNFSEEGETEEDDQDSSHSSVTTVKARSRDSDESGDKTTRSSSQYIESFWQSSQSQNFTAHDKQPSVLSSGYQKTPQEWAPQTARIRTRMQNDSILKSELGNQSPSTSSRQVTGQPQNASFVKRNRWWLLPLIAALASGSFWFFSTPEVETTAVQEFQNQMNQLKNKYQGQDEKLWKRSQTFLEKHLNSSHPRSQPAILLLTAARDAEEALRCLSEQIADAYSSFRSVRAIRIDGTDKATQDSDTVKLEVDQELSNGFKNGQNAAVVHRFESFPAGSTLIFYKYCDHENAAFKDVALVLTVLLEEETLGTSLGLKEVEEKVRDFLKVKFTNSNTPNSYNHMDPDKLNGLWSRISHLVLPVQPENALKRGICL
# Epidermal growth factor receptor (Homo sapiens), sequence (P00533 whole entry, looked up): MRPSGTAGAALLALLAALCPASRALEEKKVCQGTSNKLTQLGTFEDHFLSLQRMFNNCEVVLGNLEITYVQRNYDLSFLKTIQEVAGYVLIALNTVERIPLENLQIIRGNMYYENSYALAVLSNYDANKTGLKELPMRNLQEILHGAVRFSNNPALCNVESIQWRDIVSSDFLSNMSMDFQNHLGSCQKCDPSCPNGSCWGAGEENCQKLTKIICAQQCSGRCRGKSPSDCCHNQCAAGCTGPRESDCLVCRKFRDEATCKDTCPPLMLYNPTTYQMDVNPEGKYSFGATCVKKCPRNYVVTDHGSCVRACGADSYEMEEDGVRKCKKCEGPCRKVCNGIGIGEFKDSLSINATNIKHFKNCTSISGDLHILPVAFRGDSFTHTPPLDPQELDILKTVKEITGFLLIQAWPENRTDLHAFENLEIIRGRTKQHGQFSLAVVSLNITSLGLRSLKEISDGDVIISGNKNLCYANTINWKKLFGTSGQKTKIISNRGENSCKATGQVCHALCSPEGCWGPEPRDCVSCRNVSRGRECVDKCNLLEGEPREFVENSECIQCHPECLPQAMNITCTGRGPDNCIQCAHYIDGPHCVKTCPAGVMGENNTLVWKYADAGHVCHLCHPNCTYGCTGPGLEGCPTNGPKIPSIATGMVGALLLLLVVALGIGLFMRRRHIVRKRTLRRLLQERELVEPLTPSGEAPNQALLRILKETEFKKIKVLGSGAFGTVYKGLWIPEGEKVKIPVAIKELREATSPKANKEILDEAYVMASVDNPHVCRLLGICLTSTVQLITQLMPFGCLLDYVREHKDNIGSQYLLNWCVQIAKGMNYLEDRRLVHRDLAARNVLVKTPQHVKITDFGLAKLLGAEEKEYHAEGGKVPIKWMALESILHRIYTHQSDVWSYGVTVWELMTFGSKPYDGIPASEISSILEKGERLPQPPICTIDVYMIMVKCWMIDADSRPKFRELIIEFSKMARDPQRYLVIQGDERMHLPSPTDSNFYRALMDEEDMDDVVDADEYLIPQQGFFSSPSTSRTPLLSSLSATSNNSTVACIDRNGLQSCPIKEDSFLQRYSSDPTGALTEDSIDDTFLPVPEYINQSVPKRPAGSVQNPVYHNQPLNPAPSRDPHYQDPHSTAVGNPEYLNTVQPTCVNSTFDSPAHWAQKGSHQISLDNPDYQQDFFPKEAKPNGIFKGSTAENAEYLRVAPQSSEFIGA
# Fibroblast growth factor 10 (Homo sapiens), sequence (O15520 whole entry, looked up): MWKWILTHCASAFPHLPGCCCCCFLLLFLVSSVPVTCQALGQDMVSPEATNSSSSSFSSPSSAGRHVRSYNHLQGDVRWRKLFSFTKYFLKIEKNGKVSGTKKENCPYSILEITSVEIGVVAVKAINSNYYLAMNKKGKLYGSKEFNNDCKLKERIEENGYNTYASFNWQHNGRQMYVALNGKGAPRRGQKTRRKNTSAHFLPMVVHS
# Left-right determination factor 2 (Homo sapiens), sequence (O00292 whole entry, looked up): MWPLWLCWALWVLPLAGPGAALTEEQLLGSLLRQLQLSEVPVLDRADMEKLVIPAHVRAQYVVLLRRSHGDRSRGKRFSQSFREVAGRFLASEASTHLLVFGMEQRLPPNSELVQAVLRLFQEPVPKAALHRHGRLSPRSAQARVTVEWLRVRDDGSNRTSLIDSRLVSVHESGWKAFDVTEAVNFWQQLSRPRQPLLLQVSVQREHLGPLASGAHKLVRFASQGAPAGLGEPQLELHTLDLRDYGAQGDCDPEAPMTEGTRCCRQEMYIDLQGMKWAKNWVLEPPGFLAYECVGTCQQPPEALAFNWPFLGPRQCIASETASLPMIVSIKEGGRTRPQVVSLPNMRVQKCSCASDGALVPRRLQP
# Follistatin-related protein 3 (Homo sapiens), sequence (O95633 whole entry, looked up): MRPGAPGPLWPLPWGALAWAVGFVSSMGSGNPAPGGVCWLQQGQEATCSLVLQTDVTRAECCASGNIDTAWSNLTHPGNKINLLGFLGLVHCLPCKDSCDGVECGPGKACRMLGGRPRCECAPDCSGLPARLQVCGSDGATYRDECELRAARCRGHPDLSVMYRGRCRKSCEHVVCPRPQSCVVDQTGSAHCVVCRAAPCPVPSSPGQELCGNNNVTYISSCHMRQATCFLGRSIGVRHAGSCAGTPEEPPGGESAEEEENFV
SMILES,composite z-score [1],composite z-score [2],composite z-score [3],z-score [4],composite z-score [5],composite z-score [6],composite z-score [7],composite z-score [8],composite z-score [9],composite z-score [10],composite z-score [11],z-score [12],composite z-score [13],composite z-score [14],composite z-score [15],composite z-score [16],composite z-score [17],composite z-score [18],composite z-score [19],composite z-score [20]
CCN1C(=O)[C@H]2[C@H]3[C@H](O)[C@H](O)CC(=NO[C@@H]4O[C@H](CO)[C@@H](O)[C@H](O)[C@H]4O)[C@@H]3CC[C@H]2C1=O,0.562,-0.291,-0.233,-0.448 (inactive),-0.584,-1.42,-0.831,-0.534,-0.0655,0.613,-2.4,0.26,-0.251,-0.665,-0.813,-0.18,-0.545,-0.1,-0.442,-0.479
Cc1cc2c(c(=O)o1)[C@H](O)[C@H]1O[C@H]1C2=O,0.412,-0.178,-0.245,-0.331 (inactive),0.88,0.191,0.0205,-0.139,-0.0438,0.623,-1.5,-2.16,0.761,-0.766,-1.38,-0.208,0.0048,-0.359,0.17,0.0658
CCOC(=O)CCN1C(=O)[C@H]2[C@H]3[C@H](O)[C@H](O)CC(=NOCc4ccccc4)[C@@H]3CC[C@H]2C1=O,0.174,-0.206,-0.608,0.0671 (inactive),0.526,0.597,0.641,0.749,0.4,0.0727,-0.482,-1.08,0.591,-0.138,-0.848,-0.0125,-0.243,0.107,-0.0594,0.419
COC(=O)CC=C[C@H](C)[C@@H](OCc1ccccc1Br)C(C)C,-0.0201,-0.371,-0.397,-0.76 (inactive),0.321,-0.243,0.195,0.285,0.292,0.0114,-0.261,0.0087,0.551,-0.354,-0.679,-0.0417,-0.138,-0.333,-0.173,1.54
COC(=O)[C@@H]1N=C(c2ccc(OCCCO)cc2)O[C@@H]1c1ccccc1N=[N+]=[N-],1.47,1.14,1.37,-1.99 (inactive),0.046,0.981,-0.356,-0.0503,-0.68,1.08,0.515,-1.66,-0.187,1.54,1.04,-0.0445,0.214,0.619,1.27,1.42
O=C1C[C@@H](O)[C@@H](O)[C@@H]2[C@@H]3C(=O)N(C4CCCCC4)C(=O)[C@@H]3CC[C@H]12,0.523,-0.376,-0.711,0.804 (inactive),0.438,0.919,0.634,0.553,0.718,-0.294,0.717,-0.0951,0.456,-0.0292,-0.57,-0.114,-0.309,0.0051,0.473,-0.0214
CO[C@H]([C@@H](C)[C@H](OC)c1ccccc1)[C@H](C)[C@@H](OC)[C@H](C)C(C)=O,-0.275,-0.442,-0.117,0.116 (inactive),0.173,-0.641,-0.577,-0.523,0.345,0.782,-0.431,1.14,0.402,-1.1,-0.0474,0.0101,-0.367,-0.0286,-0.482,-0.847
C[C@H](c1ccccc1)N1C(=O)[C@H]2[C@H]3[C@H](O)[C@H](O)CC(=O)[C@@H]3CC[C@H]2C1=O,-0.0226,-0.0352,-0.394,0.737 (inactive),0.615,-0.0137,0.268,0.344,0.822,-1.79,-0.81,-1.22,0.417,-0.229,-0.465,-0.0495,-0.237,0.0638,-0.0506,0.3
CC(CCN1CCc2nc(-c3ccccc3)c(-c3ccccc3)cc2C1)=NO[C@@H](C)c1cn([C@H](CO)Cc2ccccc2)nn1,0.0154,-0.336,0.119,-1.26 (inactive),-0.105,-0.335,0.209,0.176,0.175,1.13,-0.127,-0.985,0.555,0.0845,0.444,-0.139,-0.221,-0.305,-0.273,1.42
O=C1C2=CC[C@H]3C(=O)N(Cc4ccc5c(c4)OCO5)C(=O)[C@H]3[C@H]2[C@H](O)[C@@H]2O[C@H]12,0.557,-0.141,-0.51,0.867 (inactive),0.385,0.526,0.65,0.459,0.347,0.29,0.631,-0.43,0.341,-0.306,-0.502,-0.0495,-0.346,-0.0381,0.442,0.251
COc1ccc(O[C@H]2C=C[C@@H](c3ccccc3)O[C@@H]2CON=C[C@@H](C)[C@H](OCc2ccccc2)C(C)C)cc1,-0.369,-0.406,-0.17,0.275 (inactive),-1.11,-1.04,-0.805,-0.761,-0.733,0.272,-0.409,-2,-0.0764,-0.323,-0.434,-0.124,-0.0626,-0.176,-1.24,-0.25
